PubChem BioAssay (NCI)
About 83,000 compounds went through this panel and 20% of them were active in at least one assay; those are over-represented in the sample as a whole.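 Compound tested at a single concentration for 48 hours in 96-well plates; a percent growth value below 10 was scored as active.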 Values without a mark were called inactive. Calls of active or inactive are those of the source.

Assays:
Test in all cases: NCI-60 one-dose screen, 48 h (100 = growth as untreated, 0 = no growth, -100 = all killed)
Conditions in all cases: 10 µM unless noted
[1] = tested on: NCI-H23 lung
[2] = tested on: NCI-H226 lung
[3] = tested on: NCI-H322M lung
[4] = tested on: HOP-62 NSCLC
[5] = tested on: NCI-H460 lung
[6] = tested on: HOP-92 NSCLC
[7] = tested on: NCI-H522 lung
[8] = tested on: A549/ATCC NSCLC
[9] = tested on: 786-0 renal
[10] = tested on: COLO 205 colon
[11] = tested on: DU-145 prostate
[12] = tested on: K-562 leukemia
[13] = tested on: MALME-3M melanoma
[14] = tested on: MDA-MB-231 breast
[15] = tested on: RXF 393 renal
[16] = tested on: SF-268 CNS
[17] = tested on: SF-295 CNS
[18] = tested on: UACC-257 melanoma
[19] = tested on: M14 melanoma
[20] = tested on: SF-539 CNS

## CC(C)OC(=O)N1CCOCC1
[1]
  growth: 98.1%
[2]
  growth: 101%
[3]
  growth: 106%
[4]
  growth: 98.9%
[5]
  growth: 107%
[6]
  growth: 92.2%
[7]
  growth: 95.9%
[8]
  growth: 103%
[9]
  growth: 104%
[10]
  growth: 101%
[11]
  growth: 104%
[12]
  growth: 123%
[13]
  growth: 94.7%
[14]
  growth: 90.8%
[15]
  growth: 116%
[16]
  growth: 99.7%
[17]
  growth: 113%
[18]
  growth: 97.1%
[19]
  growth: 103%

## O=c1cc(Cc2ccc([N+](=O)[O-])cc2)[nH]c(=O)[nH]1
[1]
  growth: 99.2%
[2]
  growth: 107%
[3]
  growth: 112%
[4]
  growth: 93.3%
[5]
  growth: 109%
[6]
  growth: 96.1%
[7]
  growth: 90.5%
[8]
  growth: 106%
[9]
  growth: 98.9%
[10]
  growth: 100%
[11]
  growth: 119%
[12]
  growth: 111%
[13]
  growth: 99.9%
[14]
  growth: 110%
[15]
  growth: 109%
[16]
  growth: 106%
[17]
  growth: 122%
[18]
  growth: 109%
[19]
  growth: 104%

## C=CCn1c2ccccc2c2c3c(c4c5ccccc5n(CC=C)c4c21)C(=O)N(O)C3=O
[1]
  growth: 24.2%
[2]
  growth: -97.9% (active)
[3]
  growth: 52.8%
[4]
  growth: -1.11% (active)
[5]
  growth: 8.86% (active)
[6]
  growth: 77.2%
[7]
  growth: -62.5% (active)
[8]
  growth: 37.7%
[9]
  growth: 15.1%
[10]
  growth: 56.5%
[11]
  growth: 24.9%
[12]
  growth: 27.3%
[13]
  growth: 96.1%
[14]
  growth: 39.4%
[15]
  growth: 42.2%
[16]
  growth: 33.7%
[17]
  growth: 16.2%
[20]
  growth: 2.86% (active)
[19]
  growth: 17.2%

## CN(C)CCCN(c1nc(C(Cl)(Cl)Cl)ns1)c1nc(C(Cl)(Cl)Cl)ns1
[1]
  growth: 58.9%
[2]
  growth: 53.9%
[3]
  growth: 65.5%
[4]
  growth: 48.4%
[5]
  growth: 8.42% (active)
[6]
  growth: -0.62% (active)
[7]
  growth: 39.4%
[8]
  growth: 37.5%
[9]
  growth: 42.4%
[10]
  growth: 10.2%
[11]
  growth: 75%
[12]
  growth: 0.874% (active)
[13]
  growth: 44.8%
[14]
  growth: 39.4%
[15]
  growth: 36.8%
[16]
  growth: 34.3%
[20]
  growth: 73.2%
[18]
  growth: 19.8%
[19]
  growth: -19% (active)

## O=C(Nc1cccc(-n2cc(-c3ccncc3)c(-c3ccc(Cl)c(O)c3)n2)c1)Nc1cccc(C(F)(F)F)c1
[1]
  growth: 14.6%
[2]
  growth: 35.1%
[3]
  growth: 48.2%
[4]
  growth: 38.1%
[5]
  growth: 7.29% (active)
[6]
  growth: -17.7% (active)
[7]
  growth: -10.8% (active)
[8]
  growth: 5.74% (active)
[9]
  growth: 34.4%
[10]
  growth: 94.2%
[11]
  growth: 23.1%
[12]
  growth: 13.4%
[13]
  growth: 1.16% (active)
[14]
  growth: 21.3%
[15]
  growth: 31.3%
[16]
  growth: 28.5%
[20]
  growth: 38.5%
[18]
  growth: -11.6% (active)
[19]
  growth: 16.6%

## COc1ccc(Nc2[nH]n3c(=O)cc(-c4ccccc4)nc3c2C(=O)Nc2ccc(C)cc2)c(OC)c1
[1]
  growth: 88.7%
[2]
  growth: 87.4%
[3]
  growth: 81.5%
[4]
  growth: 80.3%
[5]
  growth: 111%
[6]
  growth: 68.9%
[7]
  growth: 78.2%
[8]
  growth: 88.7%
[9]
  growth: 92.7%
[10]
  growth: 98%
[11]
  growth: 118%
[12]
  growth: 68.4%
[13]
  growth: 91.6%
[14]
  growth: 86.2%
[15]
  growth: 92.1%
[16]
  growth: 96.2%
[17]
  growth: 95.7%
[20]
  growth: 81%
[18]
  growth: 85.4%
[19]
  growth: 95.6%

## C=C1CCC2C(C)(CO)C(O)CCC2(C)C1CC(NCc1ccccc1)C1=CCOC1=O (stereo not given)
[1]
  growth: 98.9%
[2]
  growth: 100%
[3]
  growth: 103%
[4]
  growth: 107%
[5]
  growth: 102%
[6]
  growth: 99.8%
[7]
  growth: 89.9%
[8]
  growth: 99.9%
[9]
  growth: 96.3%
[10]
  growth: 103%
[11]
  growth: 104%
[12]
  growth: 101%
[13]
  growth: 100%
[14]
  growth: 99.6%
[15]
  growth: 103%
[16]
  growth: 86.5%
[17]
  growth: 111%
[20]
  growth: 101%
[18]
  growth: 102%
[19]
  growth: 97.3%
